The source of these data is PubChem BioAssay (Tox21).

The nature of experiment [1]: qHTS RealTime-Glo MT Cell Viability Assay in HEK293 cells - 40 hour (AID 1224874). Further: nearly all actives have a fitted effect of over 50% in size. Further: potency means the concentration at half of the fitted maximal effect. Particulars: RealTime-Glo luminescence; max response: stronger effect = lower value. Put shortly:
(§1)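 Kinetic, non-lysing viability readout. Seed HEK293 (600/well) with reagent, incubate 5 h at 37 C/5% CO2, pin 23 nL compound in DMSO, incubate at 37 C, read luminescence at 0, 8, 16, 24, 32, 40 h.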
(In general: qHTS replaces the single test concentration by a dilution series.)

Experiment [2] is described as follows: A CellTox Green Cytotoxicity Assay to monitor cytotoxicity in HEK293 cells - 24 hour (AID 1224875). Further: series mostly up to about 77 µM; nearly all actives have a fitted effect of over 45% in size. Put shortly:
(§2)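 Real-time, in one plate: 600 HEK293 cells/well with dead-cell DNA dye, pinned compound after 5 h, 37 C incubation over 40 h; viable cells give no appreciable fluorescence.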

A short description of experiment [3]: A CellTox Green Cytotoxicity Assay to monitor cytotoxicity in HepG2 cells - 16 hour (AID 1224876). Further: nearly all actives have a fitted effect of over 45% in size. Put shortly:
(§3)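 Cytotoxicity was tracked as dead-cell DNA fluorescence in HepG2 cells treated with test compounds at 37 C; each time-point value comes from one kinetic series spanning 0, 8, 16, 24, 32 and 40 h.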

Experiment [4] can be described thus: qHTS RealTime-Glo MT Cell Viability Assay in HepG2 cells - 32 hour (AID 1224877). Further: nearly all actives have a fitted effect of over 55% in size. Put shortly: (§4)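 Compound treatment began 5 h after plating HepG2 cells (600/well) with NanoLuc luciferase and prosubstrate. Plates stayed at 37 C for 40 h; luminescence was captured at six time points, 0 h through 40 h.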
Experiment [5] is described as follows: A CellTox Green Cytotoxicity Assay to monitor cytotoxicity in HepG2 cells - 24 hour (AID 1224878). Further: nearly all actives have a fitted effect of over 45% in size. Put shortly:
as §3

Experiment [6] can be described thus: A CellTox Green Cytotoxicity Assay to monitor cytotoxicity in HepG2 cells - 40 hour (AID 1224879). Further: nearly all actives have a fitted effect of over 40% in size. Further: potency means the concentration at half of the fitted maximal effect. In a few lines:
as §3

Experiment [7] in a line: qHTS RealTime-Glo MT Cell Viability Assay in HEK293 cells - 0 hour (AID 1224880). Further: top concentration of the series differs between compounds; nearly all actives have a fitted effect of over 45% in size. Put shortly:
as §1

A short description of experiment [8]: A CellTox Green Cytotoxicity Assay to monitor cytotoxicity in HEK293 cells - 32 hour (AID 1224881). Further: nearly all actives have a fitted effect of over 40% in size. Put shortly:
as §2

Experiment [9] can be described thus: A CellTox Green Cytotoxicity Assay to monitor cytotoxicity in HepG2 cells - 0 hour (AID 1224882). Further: nearly all actives have a fitted effect of over 35% in size. Put shortly: as §3
Experiment [10] can be described thus: A CellTox Green Cytotoxicity Assay to monitor cytotoxicity in HepG2 cells - 32 hour (AID 1224883). Further: nearly all actives have a fitted effect of over 50% in size. In a few lines:
as §3

A short description of experiment [11]: A CellTox Green Cytotoxicity Assay to monitor cytotoxicity in HEK293 cells - 8 hour (AID 1224884). Further: nearly all actives have a fitted effect of over 35% in size. In a few lines:
as §2

A short description of experiment [12]: qHTS RealTime-Glo MT Cell Viability Assay in HepG2 cells - 16 hour (AID 1224885). Further: nearly all actives have a fitted effect of over 50% in size. In a few lines:
as §4

A short description of experiment [13]: qHTS RealTime-Glo MT Cell Viability Assay in HEK293 cells - 24 hour (AID 1224886). Further: nearly all actives have a fitted effect of over 50% in size. Further: potency means the concentration at half of the fitted maximal effect. In a few lines: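 Quantitative high-throughput screen of the Tox21 10K library in HEK293: cells and RealTime-Glo reagents plated together, compound added at 5 h, luminescence monitored through 40 h at 37 C.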
Experiment [14] in a line: qHTS RealTime-Glo MT Cell Viability Assay in HEK293 cells - 8 hour (AID 1224887). Put shortly: as §1
The nature of experiment [15]: qHTS RealTime-Glo MT Cell Viability Assay in HepG2 cells - 0 hour (AID 1224889). Further: nearly all actives have a fitted effect of over 50% in size. In a few lines: as §4
Experiment [16] is described as follows: A CellTox Green Cytotoxicity Assay to monitor cytotoxicity in HepG2 cells - 8 hour (AID 1224890). Further: nearly all actives have a fitted effect of over 45% in size. Put shortly: as §3
Experiment [17] is described as follows: qHTS assay to identify small molecule antagonists of the estrogen receptor alpha (ER-alpha) signaling pathway using the BG1 cell line in the presence of 0.1 nM 17-beta-estradiol - cell viability counter screen (AID 1259241). Further: nearly all actives have a fitted effect of over 40% in size. Put shortly:
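The cell line endogenously expresses full-length ER-alpha and carries four EREs driving luciferase. Cells are cultured 5 days hormone-free, treated 22 hr with compounds and 0.1 nM estradiol, then viability is read by fluorescence.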

Experiment [18] can be described thus: qHTS assay to identify small molecule antagonists of the androgen receptor (AR) signaling pathway using the MDA cell line in the presence of 0.5 nM R1881 - cell viability counter screen (AID 1259242). Further: nearly all actives have a fitted effect of over 45% in size. In a few lines: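 Cells seeded at 3,000/well and allowed 5 hr at 37C, 0% CO2 before compound transfer and R1881 (0.5 nM final) addition; 16 hr later, live-cell protease fluorescence indicated cytotoxicity.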

Experiment [19] can be described thus: A CellTox Green Cytotoxicity Assay to monitor cytotoxicity in HEK293 cells - 16 hour (AID 1224888). Further: nearly all actives have a fitted effect of over 35% in size. In a few lines:
as §2

Where “and” joins values, the source holds several entries; their conditions need not be identical. Identical values can stand only once. Results filed as inconclusive are left out. A structure can be active in one record and inactive in another. Calls of active or inactive are those of the source. The call rests on the fitted dose curve; in most records, active means well fitted curve in the direction sought with a large enough effect in the repeat runs; inconclusive means weak or mixed curves; inactive means no such curve, though single readings can be large; an effect the other way counts as inactive or inconclusive.
On the % scale 0 is the no-effect control and ±100 the full control effect.

On to `CC(C)(C)OOC(C)(C)C`, for which the max response in [1] is 1.79% (inactive) and 12.3% (inactive). The Potency result in [2], in experiment [3], in experiment [5], in experiment [6], in experiment [8] and in experiment [9] was “inactive” throughout. Further, the Potency entry in experiment [10], in [11], in [13], in experiment [16] and in experiment [17] was “inactive” in each case. For the same compound, the outcome in [4], in experiment [7], in experiment [12], in experiment [14], in experiment [15] and in experiment [18] was inactive.

For the compound `Cc1ccc(N)cc1N`, in [1], the max response was 14.6% (inactive). Also, the Potency result in [2], in experiment [3], in experiment [5], in [6], in [8] and in experiment [9] was “inactive” in each case. Further, the Potency entry in [10], in [11], in [13], in [19], in [16] and in experiment [17] was “inactive” in each case. Besides, the result in experiment [4], in experiment [7], in [12], in experiment [14], in experiment [15] and in experiment [18] was inactive.

Take `CN=C=S`: the max response in experiment [1] is 6.14% (inactive) and -4.64% (inactive). Further, the Potency entry in [2], in [3], in experiment [5], in experiment [6], in [8] and in experiment [9] was “inactive” each time. In addition, the Potency result in experiment [10], in [11], in [13], in [19], in experiment [16] and in experiment [17] was “inactive” throughout. Further, the outcome in experiment [4], in experiment [7], in experiment [12], in experiment [14], in [15] and in experiment [18] was inactive.

Regarding `CCC12COCN1COC2`, the max response in experiment [1] was 1.37% (inactive) and 3.08% (inactive). Besides, the Potency result in experiment [2], in [3], in experiment [5], in experiment [6], in [8] and in [9] was “inactive” each time. Moreover, the Potency result in experiment [10], in experiment [11], in [13], in experiment [19], in [16] and in experiment [17] was “inactive” throughout. Moreover, the call in experiment [4], in experiment [7], in [12], in experiment [14], in [15] and in experiment [18] was inactive.

Consider `O=C1CCCN1`, for which, in experiment [1], the max response was 1.24% (inactive) and -5.73% (inactive). Moreover, the Potency entry in [2], in experiment [3], in [5], in [6], in experiment [8] and in experiment [9] was “inactive” each time. Besides, the Potency entry in [10], in experiment [11], in experiment [13], in experiment [19], in [16] and in experiment [17] was “inactive” throughout. The compound was classed as inactive in experiment [4], in experiment [7], in [12], in experiment [14], in experiment [15] and in experiment [18].

With `CCN(CC)CCO`, the max response in experiment [1] was 2.53% (inactive) and -12.7% (inactive). Further, the Potency entry in experiment [2], in [3], in experiment [5], in [6], in experiment [8] and in experiment [9] was “inactive” throughout. The Potency entry in [10], in experiment [11], in experiment [13], in [19], in [16] and in experiment [17] was “inactive” in each case. In addition, the compound was classed as inactive in experiment [4], in experiment [7], in experiment [12], in experiment [14], in [15] and in experiment [18].

As for `Clc1ccccc1Cl`, in [1], the max response is 2.45% (inactive) and -10.4% (inactive). Further, the Potency result in [2], in experiment [3], in [5], in experiment [8], in experiment [9] and in experiment [10] was “inactive” each time. Besides, the Potency result in experiment [11], in experiment [13], in [16] and in experiment [17] was “inactive” each time. Also, the result in experiment [4], in [7], in experiment [12], in experiment [14], in experiment [15] and in [18] was inactive. Also, the Potency entry in experiment [6] is “inactive and 54.9 µM (active)”.

Turning to `CCCCCOC(=O)c1ccccc1C(=O)OCCCCC`, in [1], the max response was -11.1% (inactive) and -2.4% (inactive). The Potency entry in [2], in experiment [3], in experiment [5], in experiment [6], in experiment [8] and in experiment [9] was “inactive” each time. Further, the Potency result in experiment [10], in experiment [11], in experiment [13], in [16] and in [17] was “inactive” throughout. Moreover, the result in experiment [4], in [7], in experiment [12], in experiment [14], in [15] and in [18] was inactive.

In the case of `Nc1ccc(Br)cc1`, in [1], the max response was -1.58% (inactive) and -21.4% (inactive). The Potency result in [2], in experiment [3], in [5], in experiment [6], in experiment [8] and in experiment [9] was “inactive” each time. For the same compound, the Potency entry in experiment [10], in experiment [11], in experiment [13], in experiment [19], in [16] and in [17] was “inactive” each time. The compound was classed as inactive in experiment [4], in experiment [7], in experiment [12], in experiment [14], in experiment [15] and in experiment [18].

Regarding `O=NN1CCCCCCC1`, the max response in [1] is 6.51% (inactive) and -7.12% (inactive). Besides, the Potency entry in experiment [2], in experiment [3], in experiment [5], in experiment [8], in [9] and in [10] was “inactive” in each case. The Potency entry in experiment [11], in experiment [13], in experiment [19], in [16] and in experiment [17] was “inactive” throughout. For the same compound, the compound was called inactive in experiment [4], in experiment [7], in [12], in experiment [14], in experiment [15] and in [18].

With `CC1C=[C-]C=C1.[C-]#[O+].[C-]#[O+].[C-]#[O+].[Mn]`, the max response in experiment [1] was 5.97% (inactive) and 3.98% (inactive). Further, the Potency result in experiment [2], in experiment [3], in [5], in [8], in experiment [9] and in experiment [10] was “inactive” throughout. The Potency entry in experiment [11], in experiment [13], in [19], in experiment [16] and in experiment [17] was “inactive” throughout. In addition, the call in experiment [4], in experiment [7], in experiment [12], in experiment [14], in experiment [15] and in [18] was inactive.

`CCCCOC(=O)c1ccccc1C(=O)OCCCC`: in [1], the max response is -5.69% (inactive) and -1.79% (inactive). The Potency entry in experiment [2], in [5], in experiment [6], in experiment [8], in experiment [9] and in [10] was “inactive” each time. Moreover, the Potency entry in [11], in experiment [13], in experiment [19], in experiment [16] and in experiment [17] was “inactive” throughout. For the same compound, the outcome in experiment [4], in experiment [7], in experiment [12], in experiment [14], in experiment [15] and in [18] was inactive.

For the compound `Cc1ccccc1O`, the max response in experiment [1] is 2.91% (inactive) and -0.867% (inactive). Besides, the Potency result in experiment [2], in experiment [3], in [5], in [8], in [9] and in experiment [10] was “inactive” each time. For the same compound, the Potency entry in [11], in [13], in [19], in experiment [16] and in [17] was “inactive” throughout. Further, the result in experiment [4], in [7], in experiment [12], in experiment [14], in experiment [15] and in [18] was inactive.

With `CCNc1nc(NC(C)(C)C)nc(SC)n1`, the figures for the Potency in [1] and in experiment [13] were 27.2 µM (active) and 43.1 µM (active), respectively. Besides, the Potency result in [2], in [3], in experiment [5], in experiment [8], in experiment [9] and in experiment [10] was “inactive” each time. For the same compound, the Potency result in experiment [11], in experiment [19], in [16] and in [17] was “inactive” throughout. The outcome in experiment [4], in experiment [7], in experiment [12], in [14], in [15] and in [18] was inactive.
